We go through 6 molecules from ChEMBL document CHEMBL1961873, “Compounds: GSK PKIS; Assays: Nanosyn kinase panel” (2012).

One may read the inhibition as the change of the read-out against control, counted positive when it falls.

Experiment [1] has as its target Mast/stem cell growth factor receptor Kit (Homo sapiens) (UniProt P10721). As to conditions: at 1 µM.
For experiment [2], the system named is Mast/stem cell growth factor receptor Kit (Homo sapiens), P10721 [D816V]. As to conditions: at 0.1 µM.
For experiment [3] the test system is unchanged. As to conditions: at 1 µM.
Experiment [4] deals with Mast/stem cell growth factor receptor Kit (Homo sapiens), P10721 [T670I]. As to conditions: at 0.1 µM.
For experiment [5] the test system is unchanged. Particulars: at 1 µM.
Experiment [6] relates to Mast/stem cell growth factor receptor Kit (Homo sapiens), P10721 [V560G]. Particulars: at 0.1 µM.
The test system is the same in experiment [7]. Particulars: at 1 µM.
Experiment [8] deals with Tyrosine-protein kinase Lck (Homo sapiens) (UniProt P06239). As to conditions: at 0.1 µM.
Experiment [9] shares this target. As to conditions: at 1 µM.
For experiment [10], the target named is Leukocyte tyrosine kinase receptor (Homo sapiens) (UniProt P29376). As to conditions: at 0.1 µM.
Experiment [11] has the same target. Particulars: at 1 µM.
Experiment [12] deals with Tyrosine-protein kinase Lyn (Homo sapiens) (UniProt P07948). As to conditions: at 0.1 µM.
For experiment [13] the target is unchanged. As to conditions: at 1 µM.
Experiment [14] shares this target. As to conditions: at 0.1 µM. The source holds these as a separate data set.
Experiment [15] has the same target. As to conditions: at 1 µM. The source holds these as a separate data set.
Experiment [16] deals with T1, Tyrosine-protein kinase Mer (Homo sapiens) (UniProt Q12866).
T1 sequence (whole entry): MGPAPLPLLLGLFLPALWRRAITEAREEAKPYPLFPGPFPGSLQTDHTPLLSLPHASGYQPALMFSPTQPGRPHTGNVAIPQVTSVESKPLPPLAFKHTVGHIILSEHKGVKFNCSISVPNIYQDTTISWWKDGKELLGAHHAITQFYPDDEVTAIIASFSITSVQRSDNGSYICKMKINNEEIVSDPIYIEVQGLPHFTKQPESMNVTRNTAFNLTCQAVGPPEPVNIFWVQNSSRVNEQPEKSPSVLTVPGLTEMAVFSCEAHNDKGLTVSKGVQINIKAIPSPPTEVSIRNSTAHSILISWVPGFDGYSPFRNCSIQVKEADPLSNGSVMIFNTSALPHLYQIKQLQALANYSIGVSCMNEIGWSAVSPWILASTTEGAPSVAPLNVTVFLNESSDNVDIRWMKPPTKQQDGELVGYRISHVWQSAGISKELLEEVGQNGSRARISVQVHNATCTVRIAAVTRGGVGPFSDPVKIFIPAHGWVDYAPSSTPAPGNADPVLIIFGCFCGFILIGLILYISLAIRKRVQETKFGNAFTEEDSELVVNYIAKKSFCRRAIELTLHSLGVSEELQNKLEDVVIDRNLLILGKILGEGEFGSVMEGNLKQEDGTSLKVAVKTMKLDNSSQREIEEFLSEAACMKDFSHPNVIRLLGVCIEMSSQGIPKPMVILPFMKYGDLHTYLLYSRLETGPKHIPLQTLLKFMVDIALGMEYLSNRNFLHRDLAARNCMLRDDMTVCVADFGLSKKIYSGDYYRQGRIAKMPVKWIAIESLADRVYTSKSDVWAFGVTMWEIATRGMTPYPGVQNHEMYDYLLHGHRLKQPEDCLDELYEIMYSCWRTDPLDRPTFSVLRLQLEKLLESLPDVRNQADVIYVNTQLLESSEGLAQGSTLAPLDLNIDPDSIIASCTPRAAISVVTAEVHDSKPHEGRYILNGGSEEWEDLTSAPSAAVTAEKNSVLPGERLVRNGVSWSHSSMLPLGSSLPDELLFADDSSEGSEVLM
Particulars: at 0.1 µM.

Experiment [17] concerns the target T1, Tyrosine-protein kinase Mer (Homo sapiens). As to conditions: at 1 µM.
Experiment [18] concerns the target Hepatocyte growth factor receptor (Homo sapiens) (UniProt P08581). As to conditions: at 0.1 µM.
Experiment [19] has the same target. Particulars: at 1 µM.
The target in experiment [20] is T2, Muscle, skeletal receptor tyrosine-protein kinase (Homo sapiens) (UniProt O15146).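 Note: values are mean inhibition of MuSK from the GSK PKIS kinase screening panel.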
T2 sequence (whole entry): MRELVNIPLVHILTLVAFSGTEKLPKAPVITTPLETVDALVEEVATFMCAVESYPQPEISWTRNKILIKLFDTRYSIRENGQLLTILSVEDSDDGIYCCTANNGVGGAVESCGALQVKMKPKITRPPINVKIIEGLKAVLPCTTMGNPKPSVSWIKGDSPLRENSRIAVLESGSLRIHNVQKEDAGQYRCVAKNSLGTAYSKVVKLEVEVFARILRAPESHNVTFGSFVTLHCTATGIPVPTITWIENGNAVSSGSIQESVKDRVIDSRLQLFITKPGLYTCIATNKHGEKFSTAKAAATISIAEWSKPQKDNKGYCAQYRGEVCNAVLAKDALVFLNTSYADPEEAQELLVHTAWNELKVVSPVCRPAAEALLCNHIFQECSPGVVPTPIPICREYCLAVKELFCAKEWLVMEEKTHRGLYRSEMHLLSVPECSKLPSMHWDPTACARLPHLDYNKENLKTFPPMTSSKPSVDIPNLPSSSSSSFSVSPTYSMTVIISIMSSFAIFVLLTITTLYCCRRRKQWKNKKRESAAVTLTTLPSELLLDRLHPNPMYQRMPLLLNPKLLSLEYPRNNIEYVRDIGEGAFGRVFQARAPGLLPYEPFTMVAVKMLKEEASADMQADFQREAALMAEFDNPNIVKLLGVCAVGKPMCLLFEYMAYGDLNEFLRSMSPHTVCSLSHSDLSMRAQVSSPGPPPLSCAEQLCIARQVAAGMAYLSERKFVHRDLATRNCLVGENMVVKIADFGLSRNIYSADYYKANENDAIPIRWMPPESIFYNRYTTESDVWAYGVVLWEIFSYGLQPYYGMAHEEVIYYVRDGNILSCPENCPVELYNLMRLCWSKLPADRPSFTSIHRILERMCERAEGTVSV
As to conditions: at 0.1 µM.

Molecules are shown by their SMILES.

Leukocyte tyrosine kinase receptor (Homo sapiens), sequence (P29376 whole entry): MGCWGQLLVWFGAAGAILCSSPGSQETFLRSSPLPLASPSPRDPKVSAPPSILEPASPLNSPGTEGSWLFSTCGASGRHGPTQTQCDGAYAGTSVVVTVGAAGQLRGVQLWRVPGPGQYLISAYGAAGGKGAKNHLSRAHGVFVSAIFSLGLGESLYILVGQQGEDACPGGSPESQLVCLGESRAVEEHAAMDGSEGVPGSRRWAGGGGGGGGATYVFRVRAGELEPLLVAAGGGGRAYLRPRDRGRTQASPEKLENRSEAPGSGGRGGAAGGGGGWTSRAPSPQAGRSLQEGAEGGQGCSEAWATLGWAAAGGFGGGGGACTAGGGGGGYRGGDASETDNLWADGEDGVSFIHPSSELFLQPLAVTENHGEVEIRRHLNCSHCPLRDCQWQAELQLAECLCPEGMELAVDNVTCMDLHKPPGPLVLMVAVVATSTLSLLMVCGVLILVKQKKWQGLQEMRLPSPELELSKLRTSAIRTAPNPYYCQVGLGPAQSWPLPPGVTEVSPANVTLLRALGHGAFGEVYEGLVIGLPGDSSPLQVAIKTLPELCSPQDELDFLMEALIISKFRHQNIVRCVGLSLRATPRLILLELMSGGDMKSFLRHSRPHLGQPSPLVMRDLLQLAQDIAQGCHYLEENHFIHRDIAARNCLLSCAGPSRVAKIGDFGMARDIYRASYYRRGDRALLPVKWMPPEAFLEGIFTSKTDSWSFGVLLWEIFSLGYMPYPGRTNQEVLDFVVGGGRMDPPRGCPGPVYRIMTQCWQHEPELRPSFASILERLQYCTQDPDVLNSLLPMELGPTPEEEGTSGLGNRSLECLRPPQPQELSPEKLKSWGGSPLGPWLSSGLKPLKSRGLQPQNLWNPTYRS
Mast/stem cell growth factor receptor Kit (Homo sapiens), P10721 [D816V], sequence (P10721 whole entry D816V): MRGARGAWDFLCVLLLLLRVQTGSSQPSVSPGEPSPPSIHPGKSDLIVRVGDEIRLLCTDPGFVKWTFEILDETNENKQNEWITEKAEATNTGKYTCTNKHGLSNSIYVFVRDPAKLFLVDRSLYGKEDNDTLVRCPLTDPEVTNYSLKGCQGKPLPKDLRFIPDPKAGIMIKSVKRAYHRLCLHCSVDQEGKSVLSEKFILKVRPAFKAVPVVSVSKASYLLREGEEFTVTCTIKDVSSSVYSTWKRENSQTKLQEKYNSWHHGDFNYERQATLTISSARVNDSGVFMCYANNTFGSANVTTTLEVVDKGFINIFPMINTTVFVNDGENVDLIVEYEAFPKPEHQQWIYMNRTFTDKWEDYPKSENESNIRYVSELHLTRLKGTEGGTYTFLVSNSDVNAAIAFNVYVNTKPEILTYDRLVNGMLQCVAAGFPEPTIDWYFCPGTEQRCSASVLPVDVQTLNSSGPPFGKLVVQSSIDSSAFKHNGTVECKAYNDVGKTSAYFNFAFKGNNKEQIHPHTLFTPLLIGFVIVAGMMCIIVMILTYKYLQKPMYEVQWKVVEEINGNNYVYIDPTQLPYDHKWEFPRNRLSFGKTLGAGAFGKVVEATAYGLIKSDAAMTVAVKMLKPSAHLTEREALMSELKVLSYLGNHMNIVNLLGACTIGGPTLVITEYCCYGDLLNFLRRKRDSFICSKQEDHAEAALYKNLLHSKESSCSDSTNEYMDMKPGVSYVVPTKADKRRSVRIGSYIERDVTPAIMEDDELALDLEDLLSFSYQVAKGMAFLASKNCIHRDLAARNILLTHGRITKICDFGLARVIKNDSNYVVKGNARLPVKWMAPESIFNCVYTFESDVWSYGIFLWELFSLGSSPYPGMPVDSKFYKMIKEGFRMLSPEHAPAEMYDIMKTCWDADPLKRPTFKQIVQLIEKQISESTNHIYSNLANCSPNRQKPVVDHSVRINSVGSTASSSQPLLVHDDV
Tyrosine-protein kinase Lck (Homo sapiens), sequence (P06239 2-509 limits assumed): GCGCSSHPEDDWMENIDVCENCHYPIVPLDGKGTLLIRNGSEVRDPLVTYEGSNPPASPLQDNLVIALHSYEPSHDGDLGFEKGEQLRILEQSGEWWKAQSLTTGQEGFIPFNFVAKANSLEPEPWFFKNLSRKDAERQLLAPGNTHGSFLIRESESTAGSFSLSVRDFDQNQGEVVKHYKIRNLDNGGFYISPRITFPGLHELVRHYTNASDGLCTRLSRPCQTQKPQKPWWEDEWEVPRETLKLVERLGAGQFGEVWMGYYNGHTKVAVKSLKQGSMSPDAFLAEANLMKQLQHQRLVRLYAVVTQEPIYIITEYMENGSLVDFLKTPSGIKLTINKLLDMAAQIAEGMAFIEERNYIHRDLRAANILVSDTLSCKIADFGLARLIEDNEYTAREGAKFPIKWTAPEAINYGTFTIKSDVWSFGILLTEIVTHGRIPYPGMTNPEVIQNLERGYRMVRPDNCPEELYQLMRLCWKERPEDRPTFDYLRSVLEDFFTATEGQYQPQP
Hepatocyte growth factor receptor (Homo sapiens), sequence (P08581 whole entry): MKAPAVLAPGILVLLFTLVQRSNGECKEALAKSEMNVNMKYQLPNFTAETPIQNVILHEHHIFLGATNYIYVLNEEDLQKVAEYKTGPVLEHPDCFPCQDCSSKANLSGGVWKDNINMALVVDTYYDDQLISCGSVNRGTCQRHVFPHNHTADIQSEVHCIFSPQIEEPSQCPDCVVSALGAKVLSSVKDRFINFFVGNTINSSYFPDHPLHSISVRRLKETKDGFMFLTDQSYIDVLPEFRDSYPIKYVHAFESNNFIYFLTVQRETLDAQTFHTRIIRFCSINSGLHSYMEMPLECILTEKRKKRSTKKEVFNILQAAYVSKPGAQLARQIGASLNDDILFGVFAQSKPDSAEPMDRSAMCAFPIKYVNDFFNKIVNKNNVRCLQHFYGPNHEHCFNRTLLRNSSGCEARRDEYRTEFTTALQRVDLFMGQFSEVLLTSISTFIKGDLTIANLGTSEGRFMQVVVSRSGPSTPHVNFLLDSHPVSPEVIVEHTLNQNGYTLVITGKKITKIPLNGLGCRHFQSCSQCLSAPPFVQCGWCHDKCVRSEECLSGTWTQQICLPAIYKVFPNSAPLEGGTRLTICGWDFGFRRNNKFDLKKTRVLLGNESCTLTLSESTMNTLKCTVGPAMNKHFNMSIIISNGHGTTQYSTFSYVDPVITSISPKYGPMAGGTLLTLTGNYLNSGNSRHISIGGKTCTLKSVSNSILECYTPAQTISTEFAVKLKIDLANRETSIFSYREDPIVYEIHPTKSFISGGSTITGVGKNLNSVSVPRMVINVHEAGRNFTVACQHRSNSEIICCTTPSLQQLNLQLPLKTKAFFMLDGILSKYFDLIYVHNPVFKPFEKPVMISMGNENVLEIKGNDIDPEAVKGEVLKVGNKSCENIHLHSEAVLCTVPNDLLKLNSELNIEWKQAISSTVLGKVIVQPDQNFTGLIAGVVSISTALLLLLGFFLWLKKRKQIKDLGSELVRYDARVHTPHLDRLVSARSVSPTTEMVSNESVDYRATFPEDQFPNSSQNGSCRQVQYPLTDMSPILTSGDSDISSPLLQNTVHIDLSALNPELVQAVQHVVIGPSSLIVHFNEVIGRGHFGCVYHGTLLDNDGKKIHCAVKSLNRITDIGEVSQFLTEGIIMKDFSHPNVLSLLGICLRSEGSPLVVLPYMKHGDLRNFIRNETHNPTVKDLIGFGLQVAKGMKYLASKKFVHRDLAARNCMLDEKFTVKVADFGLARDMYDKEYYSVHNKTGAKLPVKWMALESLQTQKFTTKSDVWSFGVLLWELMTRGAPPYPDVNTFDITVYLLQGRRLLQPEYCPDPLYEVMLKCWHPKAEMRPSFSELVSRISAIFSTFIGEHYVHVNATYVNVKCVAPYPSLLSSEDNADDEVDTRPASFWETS
Mast/stem cell growth factor receptor Kit (Homo sapiens), P10721 [T670I], sequence (P10721 whole entry T670I): as the sequence (P10721 whole entry D816V) above, with T670I, V816D counted along it
Mast/stem cell growth factor receptor Kit (Homo sapiens), P10721 [V560G], sequence (P10721 whole entry V560G): as the sequence (P10721 whole entry D816V) above, with V560G, V816D counted along it
Tyrosine-protein kinase Lyn (Homo sapiens), sequence (P07948 2-512 limits assumed): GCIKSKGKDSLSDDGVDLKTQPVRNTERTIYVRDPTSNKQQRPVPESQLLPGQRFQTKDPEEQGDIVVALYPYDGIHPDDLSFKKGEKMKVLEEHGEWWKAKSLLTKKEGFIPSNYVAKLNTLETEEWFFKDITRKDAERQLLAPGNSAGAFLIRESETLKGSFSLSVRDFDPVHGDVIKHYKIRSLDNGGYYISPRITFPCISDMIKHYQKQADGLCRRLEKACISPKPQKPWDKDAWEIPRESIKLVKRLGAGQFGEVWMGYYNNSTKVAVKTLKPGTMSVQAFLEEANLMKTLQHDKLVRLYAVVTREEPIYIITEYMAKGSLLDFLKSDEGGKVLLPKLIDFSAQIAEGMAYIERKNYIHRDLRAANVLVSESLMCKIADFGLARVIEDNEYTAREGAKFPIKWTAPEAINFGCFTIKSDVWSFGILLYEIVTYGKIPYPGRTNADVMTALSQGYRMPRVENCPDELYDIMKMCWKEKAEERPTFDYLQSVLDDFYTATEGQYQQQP
Mast/stem cell growth factor receptor Kit (Homo sapiens), sequence (P10721 whole entry): as the sequence (P10721 whole entry D816V) above, with V816D counted along it

As to `CCc1ccc(Oc2nccc(-c3c(-c4ccc(F)cc4)ncn3C3CCNCC3)n2)cc1`, the inhibition in [1] was 3.31%; in experiment [2], 4.91%; in experiment [3], 1.86%; in experiment [4], 2.54%; in [5], 2.33%; in experiment [6], -1.42%. Besides, the inhibition in [7] was -1.63%; in experiment [8] it was 3.37%; in experiment [9], 6.55%; in experiment [10] it was 2.71%; in experiment [11], 2.68%; in [12], 5.24%. Also, the inhibition was 6.76% in experiment [13]; 1.59% in experiment [14]; 3.26% in experiment [15]; 2.01% in experiment [16]; 3.05% in [17]; 5.76% in [18]. Further, the inhibition was 3.25% in experiment [19] and 3.3% in experiment [20].

Turning to `O=C(Nc1n[nH]c2cc(-c3ccccc3)ccc12)C1CC1`, the inhibition in [1] turned out to be 7.38%; in experiment [2], 3.94%; in [3], 8.12%; in [4] it was 4.34%; in experiment [5], 4.01%; in experiment [6] it was 1.4%. The inhibition in [7] is 3.87%; in experiment [8], 2.21%; in experiment [9], 6.66%; in experiment [10] it was 3.88%; in experiment [11], 9.93%; in experiment [12], 5.94%. In addition, the inhibition is 9.06% in experiment [13]; 2.77% in [14]; 5.33% in [15]; 1.8% in [16]; 5.12% in experiment [17]; 0.84% in experiment [18]. Further, the inhibition in [19] was 5.86%; in experiment [20], -0.17%.

For `Fc1ccc(-c2c(-c3ccncc3)nc3n2CCS3)cc1`, the inhibition in experiment [1] is 9.55%; in [2], 0.48%; in [3], 4.72%; in [4], 2.05%; in experiment [5] it was 3.53%; in experiment [6], -2.29%. Moreover, the inhibition in experiment [7] is -3.6%; in experiment [8] it was -3.58%; in experiment [9], -1.31%; in experiment [10] it was 3.49%; in experiment [11], 1.53%; in experiment [12] it was 2.47%. Also, the inhibition in experiment [13] came out at 6.12%; in [14], 1.33%; in experiment [15] it was 3.93%; in experiment [16], 1.44%; in [17] it was 1.51%; in [18], 3.45%. For the same molecule, the inhibition stood at 0.39% in experiment [19] and 4.78% in [20].

`Clc1ccc(CNc2nccc(-c3cnn4ncccc34)n2)cc1`: the inhibition was found to be 19.4% in experiment [1]; 0.92% in [2]; 5.08% in experiment [3]; 1.59% in [4]; 6.47% in [5]; 3.83% in [6]. Also, the inhibition in experiment [7] worked out at 7.92%; in experiment [8] it was 2.31%; in experiment [9] it was 2.46%; in [10] it was 0.55%; in experiment [11] it was 0.38%; in experiment [12], 3.2%. The inhibition in experiment [13] was 5.62%; in experiment [14], 1.68%; in experiment [15] it was 3.11%; in experiment [16], -0.52%; in experiment [17], 0.99%; in [18] it was 2.02%. The inhibition in experiment [19] came out at 7.73%; in experiment [20], 3.18%.

For the molecule `CN(c1ccc(NC(=O)Nc2c(Cl)cccc2Cl)cc1)c1ccnc(Nc2cccc(CS(C)(=O)=O)c2)n1`, the inhibition in experiment [1] is 95.9%; in experiment [2], -0.59%; in [3] it was 2.33%; in experiment [4], 12.3%; in [5] it was 35.9%; in experiment [6] it was 71.3%. Besides, the inhibition in experiment [7] is 81.5%; in experiment [8], 45.5%; in experiment [9] it was 61.2%; in [10], 0.54%; in experiment [11] it was 1.45%; in experiment [12] it was 29.7%. The inhibition in [13] came out at 64.8%; in experiment [14], 27.1%; in [15], 60.9%; in [16], 14.6%; in experiment [17] it was 29.6%; in [18], 80.8%. In addition, the values for the inhibition in experiment [19] and in experiment [20] were 85% and 72.8%, respectively.

For `Cc1ccc(NC(=O)c2ccoc2)cc1-c1ccc(C(=O)NCC2CC2)cc1`, the inhibition in experiment [1] was determined as 0.22%; in experiment [2], 3.87%; in experiment [3], 3.1%; in experiment [4], 1.06%; in [5], 1.82%; in experiment [6], 0.04%. Also, the inhibition in experiment [7] is -1.21%; in experiment [8], 2.02%; in experiment [9], 3.87%; in experiment [10], 2.79%; in [11] it was 3.16%; in [12], 3.73%. Besides, the inhibition in experiment [13] was 3.68%; in [14] it was 3.72%; in [15], 4.12%; in [16], 1.1%; in [17] it was 1.81%; in experiment [18], 11.4%. In addition, the inhibition in experiment [19] was 0.85%; in [20] it was 0.54%.
